# Measured values: PubChem BioAssay AID463173 (ICCB-Longwood Screening Facility, Harvard Medical School, 2010)
# The whole screen tested about 52,000 compounds, of which about 4,300 (8.3%) were called active. Many of the other results were omitted from the sample, so actives are more common in it than they were. Values without a mark were called inactive. Cut-off read from the data, not from the text of the source: active = survival mostly below about 52% (no sharp cut-off); inactive = mostly above about 56%.
# Test system: DeltatarO mutant
# Assay: S. aureus survival, RN4220 and DeltatarO strains – OD600, teichoic acid synthesis inhibitors, primary screen (AID 463173)
# Details: S. aureus RN4220 wild type/DeltatarO growth, OD600, 18 h, hits give low values, screened at 18.75 µg/mL (by protocol)
row,SMILES,survival
1,CC(C)c1ccc(OCC(=O)Nc2cc(-c3nc4ncccc4o3)ccc2Cl)cc1,150%
2,CCOc1ccc2nc(NC(=O)c3nc(SCc4ccc(C)cc4)ncc3Cl)sc2c1,54%
3,Cn1c(/C(C#N)=C/c2ccccc2Br)nc2ccccc21,79%
4,Cc1ccc(/C=C/c2onc(C)c2S(=O)(=O)N2CCC(C(=O)N3CCN(c4cccc(C)c4)C(C)C3)CC2)cc1 (centres undefined),67%
5,COc1ccc(NC(=O)C2CCN(S(=O)(=O)c3c(C)noc3/C=C/c3ccc(C)cc3)CC2)cc1Cl,82%
6,CCSc1nnc(NC(=O)c2cc(=O)c3cc(C)ccc3o2)s1,86%
7,CCOc1ccc2[nH]c(=O)c(CN(Cc3ccccc3OC)C(=O)N3CCCC3)cc2c1,96%
8,COCC(=O)NCc1ccc2c(c1)OCO2,104%
9,CCOC(=O)c1ccc(NC(=O)c2ccc(-c3cccc(Cl)c3C)o2)cc1,37% (active)
10,Cc1cccc(-c2noc(CCCC(=O)NCc3ccco3)n2)c1,42% (active)
11,CCN1C(=O)C2(c3ccccc31)c1c(oc3ccccc3c1=O)C(=O)N2CCOC (centres undefined),67%
12,COC(=O)Cn1c(CN2CCN(c3ccc(OC)cc3)CC2)nc2c1c(=O)[nH]c(=O)n2C,88%
13,O=C(NCCc1ccc(Cl)cc1)c1ccc(CS(=O)(=O)Cc2ccccc2F)o1,-1% (active)
14,Cc1ccc(CNS(=O)(=O)c2cc3c(cc2Cl)NC(=O)CO3)o1,106%
15,CCOc1ccccc1NC(=O)c1ccc2c(c1)CCCN2S(C)(=O)=O,81%
16,CCOc1cc(Cn2c(-c3ccc(O)c(OCC)c3)nc3ccccc32)ccc1O,73%
17,Cn1nnc2c(N3CCN(c4ccccc4)CC3)ncnc21,74%
18,CC1=C(c2ccc(Cl)cc2)S(=O)(=O)N=C1N1CCC(C(=O)NCCc2ccco2)CC1,81%
19,CCOC(=O)c1c(C)[nH]c(C)c1S(=O)(=O)NCC(=O)Nc1cc(Cl)ccc1OC,-4% (active)
20,CCOCCc1nn2c(=O)cc(COC(=O)c3ccccc3NC(=O)c3cccs3)nc2s1,58%
21,Cc1cc(C)n(-c2nnc(Nc3ccc(C(C)C)cc3)c3ccccc23)n1,80%
22,O=S(=O)(c1ccc(Cl)cc1)c1nc(-c2cccs2)oc1N1CCCCC1,45% (active)
23,O=C(c1cccs1)N1CCCC(c2nc3c(nnn3Cc3ccc(F)cc3)c(=O)[nH]2)C1 (centres undefined),101%
24,COC(=O)c1[nH]c2ccc(F)cc2c1N,98%

row,SMILES,survival
1,Cc1ccc(C)c(-n2nnc(C(=O)Nc3ccc(Br)cc3)c2C)c1,18% (active)
2,COC(=O)C1=C(C)NC(=O)CC1c1ccccc1 (centres undefined),105%
3,COc1cccc(-n2c(SCC(=O)Nc3nnc(C)s3)nc3c([nH]c4ccccc43)c2=O)c1,60%
4,O=C(COCc1cc(-c2cccs2)on1)NCc1cccc(Cl)c1,117%
5,COc1ccc(CCNc2oc(/C=C/c3ccc(OC)c(OC)c3)nc2C#N)cc1,90%
6,CCC1(C)CC(=O)c2c(ccc3oc(C(=O)NCc4ccccc4)c(C)c23)O1 (centres undefined),44% (active)
7,CCN1CCN(c2cc3c(cc2F)c(=O)c(S(=O)(=O)c2cc(C)cc(C)c2)cn3CC)CC1,-1% (active)
8,CCOC(=O)c1noc2nc(C)n(CC(=O)Nc3cc(Cl)ccc3OC)c(=O)c12,109%
9,CCOC(=O)Cc1ccc(NC(=O)NCc2cccn2Cc2ccccc2)cc1,-4% (active)
10,CCc1ccc(S(=O)(=O)Nc2cccc(-c3ccc(OC)nn3)c2)s1,76%
11,CN(Cc1ccccc1)C1CCNCC1,90%
12,CCC(C(=O)Nc1ccccc1OC)n1c(C(=O)OC)cc2sc(Cl)cc21 (centres undefined),-6% (active)
13,Cc1oc2cc3oc(=O)c(CC(=O)NCc4ccccc4)c(C)c3cc2c1C,73%
14,CCC(C)NC(=O)CCC(=O)N1Cc2ccccc2Oc2ncccc21 (centres undefined),117%
15,COc1cccc(-c2csc(N3CCN(C(=S)NCc4ccco4)CC3)n2)c1,91%
16,CN(C)c1ccc(CNC(=O)c2ccc(NC(=O)c3nsc4ccccc34)cc2)cc1,84%
17,Cc1ccc(S(=O)(=O)CCc2nnc(NC(=O)C3CCCN3C(=O)NC3CCCCC3)s2)cc1 (centres undefined),72%
18,COc1ccc(Cl)cc1NC(=O)c1nn(C)c2c1CS(=O)(=O)c1ccccc1-2,53%
19,Cc1ccc(NC(=O)C2CCN(c3nc4ccccc4nc3C(F)(F)F)CC2)cc1C,91%
20,Cc1ccc(OCCCCn2nnc3sc4c(c3c2=O)CCC(C)C4)cc1 (centres undefined),56%
21,Cc1ccc(Cn2c(=O)c3ccccc3n3c(-c4ccccc4)nnc23)cc1,86%
22,Cc1cc(C)c(NS(=O)(=O)c2ccc(-c3coc(C)n3)cc2)c(C)c1,94%
23,CCN1CCN(CCC(=O)Nc2ccc3c(c2)CCC3)CC1,95%
24,Cc1ccc(NC(=O)COc2ccc(-c3nn(C)c(=O)c4ccccc34)cc2)cc1,48%

row,SMILES,survival
1,Cc1cc(C(=O)Nc2ccc(-n3c(C)nc4ccccc4c3=O)cc2)ccc1[N+](=O)[O-],131%
2,Cc1cc(F)ccc1NC(=O)Cn1cc(S(=O)(=O)NC(C)C)c(S(=O)(=O)NC(C)C)c1,90%
3,Cc1ncc(COC(=O)C(C)C)c2cc(C(=O)Nc3ccccc3C(F)(F)F)c(=O)oc12,134%
4,C=CCc1ccc(OCc2ccc(C(=O)Nc3ccc(NC(C)=O)cc3)o2)c(OC)c1,121%
5,CCCOc1ccc(CNC(=O)Cn2c(=O)oc3ccccc32)cc1,80%
6,CCC(=O)N1c2ccc(S(=O)(=O)CCC(=O)NCc3cccc(OC)c3)cc2CC1C (centres undefined),102%
7,Cc1nn(-c2ccccc2)c2c1N(CC(=O)N1CCN(c3ccc(F)cc3)CC1)C(=O)CS2,81%
8,CCCSc1ncc(Cl)c(C(=O)NCc2ccc(C)cc2)n1,57%
9,CCCCN(CC)C(=O)c1c[nH]c2ccc(S(=O)(=O)N(C)c3ccc(Cl)cc3)cc2c1=O,95%
10,COc1ccc(CCNC(=O)CCn2c(=O)c3ccccc3n(Cc3c(C)cc(C)cc3C)c2=O)cc1OC,89%
11,COc1ccc(OC)c(NC(=O)c2cc(=O)c3c(C)cc(C)cc3o2)c1,42% (active)
12,Cn1c(C(=O)Nc2ccc(OC(F)(F)F)cc2)cc2c(=O)n3ccccc3nc21,55% (active)
13,Cc1ccc(-n2nc(CO)c(C(=O)NCc3cccs3)n2)cc1,92%
14,CCS(=O)(=O)c1ncc(Cl)c(C(=O)Nc2c(C(=O)c3ccc(C)cc3)oc3ccccc23)n1,50% (active)
15,COc1ccc(Cn2c(=O)c3cccnc3n(CC(=O)Nc3c(C)cc(C)cc3C)c2=O)cc1,87%
16,O=C(Cn1c(SCCOc2ccccc2Cl)nc2ccccc21)N1CCOCC1,39% (active)
17,COc1cc(OC)cc(-c2cc3nc(-c4ccccc4)cc(N4CCN(c5ccccc5)CC4)n3n2)c1,101%
18,COc1ccccc1N1CCN(c2ncnc3c2c(-c2ccccc2)cn3-c2cccc(C)c2)CC1,70%
19,CCOc1ccc(S(=O)(=O)NC(=O)N(CC)Cc2cc3ccccc3o2)cc1,76%
20,Cc1ccc(C2c3cccn3CCN2S(=O)(=O)c2ccc([N+](=O)[O-])cc2)cc1 (centres undefined),99%
21,COc1ccc(-n2nc(C(=O)N3CCN(c4ccccc4OC)CC3)c3c4ccccc4n(C)c3c2=O)cc1Cl,123%
22,CCOC(=O)Nc1ccc2c(c1)OCO2,79%
23,COc1cc(NC(=O)CSc2nc(-c3cccs3)cc(C(F)(F)F)n2)cc(OC)c1OC,49%
24,COc1ccc(C(C(=O)Nc2ccc(C(C)C)cc2)N(C)C(=O)Cc2cccs2)cc1 (centres undefined),127%

row,SMILES,survival
1,COc1ccccc1NC(=O)C1CCC(CNS(=O)(=O)c2ccc3c(c2)CC(C)N3C(C)=O)CC1 (centres undefined),58%
2,Cc1ccc2cccc(NC(=O)c3ccc(-c4cccc(Cl)c4Cl)o3)c2n1,55%
3,COc1ccc(Cn2ccnc2SCC(=O)Nc2nc3ccccc3s2)cc1,84%
4,Cc1cc2oc(C(=O)Nc3sc4c(c3C(=O)NCC3CCCO3)CCCC4)cc(=O)c2cc1C (centres undefined),47% (active)
5,CCOc1ccccc1N1CC(c2nc3ccccc3n2CCCCOc2ccccc2)CC1=O (centres undefined),59%
6,CC(C)c1ccc(NC(=O)C2CCN(S(=O)(=O)c3cccc4nsnc34)CC2)cc1,72%
7,CN(C)c1ccc(CNC(=O)CCCN2C(=O)CCn3nc(-c4cccn4C)cc32)cc1,73%
8,Cc1cc(C)cc(OCC(=O)Nc2nc3c(s2)CC(C(C)(C)C)CC3)c1 (centres undefined),107%
9,COc1ccc(Cl)cc1NC(=O)CN(C)S(=O)(=O)c1ccc2c(c1)CCCN2C(C)=O,78%
10,COC(=O)C1=C(C)NC(=O)C1(NC(=O)c1cc(OC)c(OC)c(OC)c1)C(F)(F)F (centres undefined),54%
11,C/C=C(\C)C(=O)OC1c2c(ccc3ccc(=O)oc23)OC(C)(C)C1OC(C)=O (centres undefined),60%
12,O=c1c2sc3ccccc3c2n(Cc2ccc(F)cc2)c(=O)n1Cc1ccco1,79%
13,Cc1cc(C)cc(NC(=O)C(=O)NCC(c2cccnc2)N2CCc3ccccc32)c1 (centres undefined),43% (active)
14,CC1CCc2c(sc(NC(=O)CCCOc3ccccc3)c2C(N)=O)C1 (centres undefined),78%
15,Cc1ccc(NC(=O)COc2ccc3oc4c(c3c2)CCCC4)c(C)c1,88%
16,Cc1cc(C)c2c(n1)nn1c(C)c(CCC(=O)NCc3ccccc3Cl)c(C)nc21,82%
17,Cc1cc(C)nc(NS(=O)(=O)c2ccc(NC(=O)COc3ccc(C(C)(C)C)cc3)cc2)n1,56%
18,COc1cccc(C(=O)N2CCN(CCc3ccncc3)CC2)c1,87%
19,CCOc1ccc(NC(=O)CSc2cn(CC(=O)N3CCOCC3)c3ccccc23)cc1,95%
20,COc1cccc(C(=O)N(Cc2nc(-c3ccc(Cl)cc3)no2)C(C)C)c1OC,66%
21,CCOc1nc(Nc2ccccc2)nc(OCC)n1,115%
22,O=C(NCc1ccccc1)c1nc(S(=O)(=O)Cc2ccccc2)ncc1Cl,18% (active)
